The test system of assay [1] is Vero E6 infected with SARS-CoV-2. The assay is described as follows: morphology score (similarity to uninfected cells); higher = more like uninfected cells. To be noted: 24 h.
For assay [2] the test system is unchanged. Kind of assay: SARS-CoV-2 infection rate relative to infected DMSO; higher = more infection, active = 60 or less. The note with it: 24 h.

Structures are written as SMILES.

As to `CCOC(=O)OC(C)OC(=O)[C@@H]1N2C(=O)[C@@H](NC(=O)[C@H](N)c3ccccc3)[C@H]2SC1(C)C` (stereo partly drawn) [bacampicillin] (10 µM), the morphology score in assay [1] was -0.0144. Besides, the SARS-CoV-2 infection rate in assay [2] was 114% (inactive).
Regarding `N=C(N)c1ccc(N2CCN(C3CCN(CC(=O)O)CC3)CC2)cc1` (10 µM), the morphology score in assay [1] is -0.0825. Moreover, in assay [2], the SARS-CoV-2 infection rate is 106% (inactive).
As for `C#CCN[C@@H]1CCc2ccccc21` [rasagiline] (10 µM), the morphology score in assay [1] came out at 0.0975. For the same molecule, the SARS-CoV-2 infection rate in assay [2] is 115% (inactive).
On to `CC(C)[C@@H](C)/C=C/[C@@H](C)[C@H]1CC[C@H]2C3=CC=C4C[C@@H](O)CC[C@]4(C)[C@H]3CC[C@]12C` [ergosterol] (10 µM), for which the morphology score in assay [1] stood at 0.0665. Moreover, the SARS-CoV-2 infection rate in assay [2] was 104% (inactive).
For `CCC(CC)(CC(=O)Nc1cccc(/C=C/c2nc(C3CCC3)cs2)c1)C(=O)O` [cinalukast] (10 µM), in that order: 0.068 and 105% (inactive).
The corresponding values for `C[C@H]1[C@H](C)CC[C@]2(C(=O)O)CC[C@]3(C)C(=CC[C@@H]4[C@@]5(C)C[C@@H](O)[C@H](O)C(C)(C)[C@@H]5CC[C@]43C)[C@H]12` [corosolic-acid] (10 µM) are -0.302 and 116% (inactive).
In assay [1], `CC(C)(C#N)c1ccc(N2C(=O)OCc3cnc4ccc(-c5cnc6ccccc6c5)cc4c32)cc1` (10 µM) gave a morphology score of 0.22. Also, the SARS-CoV-2 infection rate in assay [2] is 104% (inactive).
For the molecule `CCC(=O)O[C@H]1CC[C@H]2[C@@H]3CCC4=CC(=O)CC[C@]4(C)[C@H]3CC[C@]12C` (10 µM), the morphology score in assay [1] was -0.129. For the same molecule, in assay [2], the SARS-CoV-2 infection rate is 110% (inactive).
Consider `COc1cc(OC)c(/C=C2/C(=O)Nc3ccccc32)c(OC)c1` (10 µM), for which, in assay [1], the morphology score is -0.0269. Besides, in assay [2], the SARS-CoV-2 infection rate is 96.5% (inactive).

Values taken from the supplement of paper PMC13380429.
